Results reported in the supplement of paper PMC3334620.
In all, about 33,000 sequences were measured (“E-score (-0.5 to 0.5)”: median about -0.036, highest 2% from about 0.37 on). Only a selection was taken, and the highest values are over-represented in it overall.

Target: T1, Yer064c (UniProt P40041)
T1 sequence: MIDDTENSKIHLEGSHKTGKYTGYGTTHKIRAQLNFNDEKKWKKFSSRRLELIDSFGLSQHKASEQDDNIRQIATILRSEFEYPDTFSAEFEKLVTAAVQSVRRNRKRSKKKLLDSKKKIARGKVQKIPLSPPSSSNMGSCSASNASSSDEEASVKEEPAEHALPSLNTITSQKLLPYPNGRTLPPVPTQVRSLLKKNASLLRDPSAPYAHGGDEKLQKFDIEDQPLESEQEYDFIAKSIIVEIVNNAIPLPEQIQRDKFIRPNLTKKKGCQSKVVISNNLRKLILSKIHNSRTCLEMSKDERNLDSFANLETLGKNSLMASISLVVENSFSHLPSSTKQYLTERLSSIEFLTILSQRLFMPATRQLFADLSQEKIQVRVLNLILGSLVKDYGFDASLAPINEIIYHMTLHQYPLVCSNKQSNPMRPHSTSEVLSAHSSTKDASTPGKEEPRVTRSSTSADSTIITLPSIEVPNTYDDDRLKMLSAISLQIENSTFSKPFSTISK
Assay: PBM E-score (8-mer binding enrichment) (E-score (-0.5 to 0.5)); higher = stronger / more preferred TF binding
Conditions: protein concentration: 200 nM; construct: GST-full length
Outline: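 The E-score, a modified Wilcoxon-Mann-Whitney statistic, was computed by the Universal PBM Analysis Suite for every ungapped eight-base word pooled with its reverse complement. Scans behind it were normalised with masliner after bound GST-tagged yeast transcription factors were detected with fluorescent anti-GST. The proteins, at about 100-200 nM, had been applied to universal all-10-mer Agilent arrays made double-stranded by primer extension.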

Sequence | PBM E-score
CGGCGATC | -0.0422
ATTGACTC | 0.445
CTTAGTTA | 0.221
ACATCACA | -0.0462
GCCTGGGA | -0.343
GTGTCGAA | -0.00343
AGCACTCA | 0.119
ATGATTTC | 0.403
AATGGGGA | -0.288
ACGTAGTC | 0.39
GGGTTTCA | -0.23
GGGTCGAA | 0.0364
GCTAAAAA | 0.0668
CAAAGTCG | 0.167
GCGCGGAC | 0.0396
CCTGACAC | 0.023
GGCCTACA | -0.0963
CAATGCAC | 0.0625
CTCGGAAC | -0.012
AGAGACAA | -0.175
CGTCTTCA | -0.115
TGACTGAA | 0.432
AAGAGCGC | 0.0664
AGTGAGAG | -0.0545
CCACTCAC | -0.0373

Sequence | PBM E-score
CGACTCGC | 0.361
ACACGACC | -0.0158
CGAGTCTC | 0.307
TGATTACA | 0.41
AACGGTGT | -0.021
CGTGATGA | 0.104
GACTACCC | 0.42
CAGACACG | -0.14
GCCGTCGA | -0.0942
AGAATCAG | 0.325
AGAGCTGA | 0.0408
ACTCTTCG | 0.213
CATGGCCG | -0.31
GAGTCTTA | 0.453
ACTGACTC | 0.461
AAACACTG | 0.0608
AATCAACT | 0.314
CTCATGAC | 0.381
GCATATGA | 0.14
TAGACTGA | 0.122
CGAGAGTC | 0.421
AATCACCG | 0.42
GGATTCCA | 0.0871
CTGAGAGA | -0.0026
ATGAGTTG | 0.194

Sequence | PBM E-score
ACTCAGCG | 0.269
GTAGTCGA | 0.263
ACGATTAG | 0.152
CTATCGGC | -0.0556
CCCACGTC | -0.157
ATTTGAGG | -0.0184
ACGCCATC | -0.136
CTTGCCAC | 0.0476
AACGAGTC | 0.42
CCCATTAA | -0.0295
GATCACGA | 0.0675
AGCAGTCA | 0.412
GGATTACA | 0.0898
AATCATTC | 0.417
CTCGGTGA | 0.137
AATCACAG | 0.359
GCCATGAC | 0.307
ATTAGCCG | -0.106
ACCTCGGC | -0.153
AATCAGCG | 0.344
GTCCTCGA | 0.197
CGTAATCC | -0.0532
AGGACTCA | 0.468
AGGGCGAC | -0.0248
CGACACTA | -0.0389

Sequence | PBM E-score
GCACTGGC | -0.194
AAATCATT | 0.359
CGACTAAG | 0.399
AATACCAG | -0.0862
CGATAGAC | 0.00233
CTTAGTCA | 0.483
GAACTGAC | -0.0132
CCTGACGA | 0.115
ACGCATAT | -0.225
TACTCTAA | -0.042
CTACTCAG | 0.132
AGCTGACT | 0.458
CCTATAGC | -0.178
AGTCGTCA | 0.389
AATGATGA | 0.289
AACTACTC | 0.199
GAGCCATA | 0.366
CGCACAAG | 0.0388
AAAATAAC | 0.0567
CTCATCGA | 0.173
CGAAATCA | 0.309
AAATGACC | -0.0187
CGGTACAG | -0.12
AATCACCT | 0.438
ACAGTCAC | 0.405

Sequence | PBM E-score
CGATTAAA | 0.249
GAATCATA | 0.464
CAACACAG | 0.0802
CGACTCAA | 0.474
AGACTATG | 0.319
GCTAGTCC | 0.0288
AGTGATAT | -0.134
CAGTGAAA | 0.0766
CGAACTCA | 0.225
CAGTCATG | 0.458
AAAGTCAT | 0.455
AGCGCATC | -0.0879
ACTAGTCT | 0.345
CAAAAGAG | 0.0455
GACTCGCA | 0.414
GATAGTCA | 0.476
ATGCACCC | -0.0692
CGAGTCTA | 0.132
TCTAGACA | 0.128
ACAATCAA | 0.202
CTTAGTCC | 0.37
CTCGTAAC | 0.0792
TATAATAA | 0.115
ATTAGTGG | 0.11
ATCAGTCA | 0.434

Sequence | PBM E-score
CACTTTCG | -0.131
AATCACGC | 0.391
CAGTAACA | 0.0175
CTAGTAAG | 0.0365
ACGTTATA | 0.0989
AGATTCGC | -0.0217
GAAGTCAA | 0.357
GGAGTACA | 0.129
AGTGATTG | 0.362
ACGACTTC | 0.324
CGGACTCC | 0.191
AAAAGTCC | -0.0242
CTAAGGTA | 0.105
GTGGTGGA | -0.14
TAGTTGAA | 0.127
GGGAGCCA | -0.00881
CATCATGG | 0.0236
CAGGACCC | -0.208
TGTCATAA | 0.0821
AGGATGAT | 0.281
CAGGAGTA | 0.0894
CATAGTCA | 0.466
GAGGTGAC | 0.224
CTATCCCA | -0.208
CCGACTTA | 0.263

Sequence | PBM E-score
ATGCCAAG | -0.0388
ACCCTGCC | -0.154
CTTGGGAA | 0.0531
AAGACTGG | 0.1
ATGAGTTC | 0.327
CGGTTTAG | -0.1
AATGACTG | 0.441
AGCAGAAA | -0.0226
GACGAAGA | 0.0944
AGGAGTCC | 0.297
CTAGTAGA | 0.0545
CACTTCAA | -0.0203
TCTGGACA | -0.266
ACGTCAAC | 0.0642
CAGTCATC | 0.467
CAGTGATC | 0.0804
ACTTTACT | 0.159
AGTGACAA | 0.0598
CAATCACA | 0.346
TCGTCGCA | -0.0159
TACTTCTA | 0.0324
GATCACCC | 0.00825
